Among the data in PubChem BioAssay AID1981 (Southern Research Specialized Biocontainment Screening …, 2009) are outcome values, retold here.

Each structure is given as a SMILES string. About 480 (22%) of roughly 2,200 compounds were called active. No rule for the calls is given here. Only a sample is shown. A call without a number means that no potency is given here. Potency and affinity values are given separately.

A short description of the experiment: S. Typhimurium GFP fluorescence dose response in modified counterscreen for PhoP regulon inhibitor project (AID 1981). The following applies: 4 h; series mostly up to 150 µM.
With `NNc1nc2c(-c3cccc(C(F)(F)F)c3)nnn2c2ccccc12`, the outcome was inactive. The result for `O=C(Nc1ccc(Br)cc1)c1ccc(F)c(S(=O)(=O)NCc2cccs2)c1` reads “inactive”; that for `Cc1cc(C)cc(CC(Cc2nc3ccccc3[nH]2)c2nc3ccccc3[nH]2)c1` (stereo unspecified), “inactive”; that for `O=C(/C=C/c1ccco1)NC(=S)Nc1ccc(N2CCCC2)cc1`, “inactive”. Take `Cc1cc2ncn(C3CC(=O)N(Cc4ccc(N5CCCC5=O)cc4)C3=O)c2cc1C` (stereo unspecified): the compound was called inactive.

With `O=C(NC(=Nc1ccccc1)N1CCOCC1)Nc1ccccc1`, the call was inactive.

In the case of `Cc1ccc(NC(=O)NCC2CCN(Cc3cccc(Cl)c3)CC2)cc1Cl`, the call was inactive. For the compound `Cc1ccc(NC(=O)c2cc(S(=O)(=O)N3CCC4(CC3)OCCO4)ccc2F)cc1`, the compound was classed as inactive.

For the compound `COc1ccc(-c2cc(-c3ccc(OC)c(OC)c3)n[nH]2)c(O)c1`, the compound was classed as inactive. Consider `COc1ccc(-c2ccc(C#N)c(SCC(=O)NCCc3ccccc3)n2)cc1OC`, for which the compound was classed as inactive.

Take `Cc1cc(C)n2c(SCC(=O)NCc3ccco3)nnc2n1`: the call was inactive.

For `Cc1ccc(C(=O)C2COC(=O)C2)cc1` (stereo unspecified), the call was inactive.

`COc1ccc(C2COC(=O)C2=N)c(NC(=O)c2ccc(Cl)cc2)c1` (stereo unspecified): the call was inactive.

For `COc1ccc(OC)c(C(C(=O)NCc2ccco2)N(C(=O)Cn2nnc3ccccc32)C(C)C)c1` (stereo unspecified), the result was inactive. For `Cc1ccc(NC(=O)COc2ncnc3c(Cl)cc(Cl)cc23)cc1[N+](=O)[O-]` the value was “inactive”; for `O=C(NCc1cccnc1)c1ccc(Cl)cc1[N+](=O)[O-]`, “inactive”; for `Cc1ccc(C)c(NC(=S)NCCSc2ccc(Cl)cc2)c1`, “inactive”. In the case of `O=C1c2cccc(OCC(=O)N3N=C(c4cccs4)CC3c3ccc(F)cc3)c2CCN1Cc1cccnc1` (stereo unspecified), the outcome was inactive. For `Cc1ccc(NS(=O)(=O)c2ccc(N3C(=O)CCC3=O)cc2)cc1`, the call was inactive. On to `CCOc1ccc(NC(=O)Nc2cccs2)cc1`, for which the call was inactive. With `CC(C)CCNC(=O)C12CN(Cc3ccccc3)CC1C(c1cccc([N+](=O)[O-])c1)=NO2` (stereo unspecified), the outcome was inactive. As to `O=C(Nc1cc(C(F)(F)F)ccc1Cl)C(NCc1ccccc1)c1ccccc1` (stereo unspecified), the call was inactive. Turning to `Cc1oc(CC(C)C)c(CN)c1C(=O)O`, the call was inactive.

On to `CCOC(=O)C1=C(C)NC(=O)NC1c1c(OCC(=O)N2CCCCC2)ccc2ccccc12` (stereo unspecified), for which the compound was classed as inactive.

On to `COc1ccc(C2=NOC(C(=O)Nc3ccc(C)cc3)C2)cc1OC` (stereo unspecified), for which the result was inactive. Regarding `Cc1cc([N+](=O)[O-])cc2ncccc12`, the compound was classed as inactive.

`C=CCn1c(SCCOc2ccc(OC)cc2)nnc1C(C)NC(=O)c1ccc(OC)cc1` (stereo unspecified): the result was inactive.

For the compound `COc1ccc(-n2c(CNc3ccc(C)cc3)nnc2SCc2ccccc2)cc1`, the result was inactive. Regarding `Cc1ccc2nc(SCC(=O)c3c(C)[nH]c4ccccc34)[nH]c2c1`, the compound was classed as inactive.

As for `CCOC(=O)c1ccccc1C(=O)N1CCOCCOCCOCC1`, the result was inactive. For `CCOC(=O)c1c(-c2ccc(C)o2)csc1N` the value was “inactive”. As for `O=C1N2CCCc3cccc(c32)C12Nc1ccccc1S2` (stereo unspecified), the result was inactive. As to `N/C(=N\OC(=O)c1cccs1)C1(c2ccc(Cl)cc2Cl)CC1`, the outcome was inactive. The result for `Nc1c(C(=O)Nc2ccc(F)cc2)sc2nc(-c3ccco3)ccc12` reads “inactive”.

With `CCOc1ccc(N/C=C/C(=O)c2ccc(OC)cc2)c([N+](=O)[O-])c1`, the call was inactive. `CCCCCCOC(=O)Sc1nc2ccccc2o1`: the call was inactive. For `CCCCOC(=O)CSc1nc2c(c(=O)[nH]c(=O)n2C)n1C/C=C(\C)Cl` the value was “inactive”; for `O=S1(=O)C=CC(Nc2ccccc2)C1` (stereo unspecified), “inactive”; for `C=CCNC(=O)C(=O)NN=C1CCN(C)CC1`, “inactive”. For the compound `COc1cccc(C(=O)Oc2c(CN3CCOCC3)cc(Cl)c3cccnc23)c1`, the result was inactive. For `COc1ccc2nc(NC(=O)C3CCCN3S(=O)(=O)c3ccc(C)cc3)sc2c1` (stereo unspecified) the value was “inactive”.

With `c1ccc2[nH]c(CSc3nccs3)nc2c1`, the outcome was inactive. The result for `CC(=O)c1ccc(NC(=S)NC(NC(=O)c2ccco2)C(Cl)(Cl)Cl)cc1` (stereo unspecified) reads “inactive”; that for `CN(C)c1ccc([C@@H]2[C@@H]([N+](=O)[O-])[C@H]3C=Cc4ccccc4N3[C@H]2C(=O)c2ccc(Cl)cc2)cc1`, “inactive”. The result for `O=C(O)c1cc(O)c2c(c1)[C@@H]([C@H]1c3cc(C(=O)O)cc(O)c3C(=O)c3c(O[C@@H]4O[C@H](CO)[C@@H](O)[C@H](O)[C@H]4O)cccc31)c1cccc(OC3O[C@H](CO)[C@@H](O)[C@H](O)[C@H]3O)c1C2=O` (stereo partly specified) reads “inactive”; that for `O=C(CCN1C(=O)C2C3C=CC(C3)C2C1=O)N1CCN(c2cccc(Cl)c2)CC1` (stereo unspecified), “inactive”; that for `CCCOc1ccc(C2NC(=S)NC(c3ccccc3)=C2C(=O)Nc2ccc(C)cc2)cc1OC` (stereo unspecified), “inactive”. The result for `CCOC(=O)c1c(C)[nH]c(C)c1C(=O)COC(=O)/C=C/c1cccc(F)c1` reads “inactive”; that for `c1ccc2c3c([nH]c2c1)-c1[nH]ncc1CC3`, “inactive”; that for `COc1ccc(CCN2CC3=C(C2=O)C(c2ccccc2)NC(=O)N3C)cc1OC` (stereo unspecified), “inactive”. Regarding `CC1CCN(S(=O)(=O)c2cccc(C(=O)N(C)C3CCS(=O)(=O)C3)c2)CC1` (stereo unspecified), the compound was classed as inactive. As for `COc1ccc(O)c(/C=c2/sc3nc4cc(C)c(C)cc4n3c2=O)c1`, the compound was classed as inactive. The result for `CC(=O)Nc1cccc(OCC(=O)Nc2ccc(F)cc2)c1` reads “inactive”; that for `O=C1CSc2ccccc2N1Cc1ccc(F)cc1`, “inactive”. The result for `COc1ccccc1N1CCN(C(CNS(=O)(=O)c2ccccc2)c2cccnc2)CC1` (stereo unspecified) reads “inactive”. The result for `CN1CCN(C(c2cccc(C(F)(F)F)c2)c2nnnn2C(C)(C)C)CC1` (stereo unspecified) reads “inactive”. As to `CC(=O)c1cccc(NC(=O)Nc2cc3sccc3n2C)c1`, the outcome was inactive. For `O=C(CN1C(=O)COc2ccccc21)Nc1ccc(F)cc1`, the compound was called inactive. The result for `O=C(O)C1CC=CCC1C(=O)NC12CC3CC(CC(C3)C1)C2` (stereo unspecified) reads “inactive”; that for `CSCCC(NC(=O)c1cccc(C)c1)C(=O)OCC(=O)NC(=O)c1cccn1C` (stereo unspecified), “inactive”; that for `CCOC(=O)C1=C(c2ccccc2)N=C2SCC(=O)N2C1c1ccc(O)c(OC)c1` (stereo unspecified), “inactive”. On to `COC(=O)Cn1cc(C(=O)c2ccco2)c2ccccc21`, for which the result was inactive. With `CCCCn1cnc2sc(-c3ccccc3)cc2c1=O`, the compound was called inactive. With `Cc1cc2oc(=O)cc(CSc3nc(N)cc(N)n3)c2cc1C`, the result was inactive.

Regarding `CC1CCN(c2ccc(NC(=S)NC(=O)c3ccc(-c4cccc([N+](=O)[O-])c4)o3)cc2)CC1`, the compound was called inactive. For `COc1ccc(-c2csc(Nc3cccnc3)n2)cc1` the value was “inactive”.
